Screens (PubChem)
The list is not random: actives were taken first. Their share in the collection is about 18%.
TDP1 cell noCPT – qHTS for Inhibitors of human tyrosyl-DNA phosphodiesterase 1 (TDP1): qHTS in cells in absence of CPT; DT40 Tdp1-/- hTDP1 cells, no CPT, ATP luminescence, 48 h; 420,000 tested, 15% active; Potency, µM (top dose mostly 46.2 µM), for the others: at the highest dose activity change, negative = growth inhibition, hits mostly inhibitors; AID 686978, 2013; also: potency is read from the fitted curve at half-maximal effect; nearly all actives have a fitted effect of over 55% in size
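Growth of hTDP1-complemented DT40 Tdp1-knockout cells is measured by ATP luminescence after at least 48 hr compound exposure at 37 °C, with DMSO substituting for the 20 nM CPT used in the parallel screen.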
Gal4-VP16 FLuc – counter-screen for ROR gamma inhibitors: Gal4-VP16 reporter. Drosophila S2 Gal4-VP16 UAS-luciferase, luminescence, 20 h. 310,000 tested, 3.5% active. Potency, µM (top dose mostly 53.6 µM), without a hit: at the top dose activity, negative = inhibition, actives largely listed as inhibitors;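 also: Gal4-VP16 expression switched on by copper sulfate through the metallothionein promoter; potency is read from the fitted curve at half-maximal effect; nearly all actives have a fitted effect of over 50% in size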
LDHA block – blocks human lactate dehydrogenase A; P00338; purified LDHA, NADH/diaphorase-resazurin fluorescence; hits give low values; activity change, % (values are at about 110 or 230 µM); 480,000 tested, 0.15% active; AID 1347041; in the data active = activity change below about -30%; inconclusive = mostly about -25% to -30%;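 also: plate controls were DMSO wells for no effect and wells without enzyme for full effect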
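Resorufin fluorescence (ex540/em590), read at 0 and 20 min after diaphorase/resazurin addition, reports the NADH left after a 5 min room-temperature reaction of 2 nM human LDH5 with 0.06 mM NADH and 0.2 mM pyruvate.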
RORg inh – blocks mouse ROR gamma transcriptional activity; P51450; Potency, µM (series often up to 53.6 µM), inactives show at the highest dose activity change, negative = inhibition, hits mostly inhibitors; Drosophila S2 Gal4-RORgamma UAS-luciferase reporter, 20 h; 310,000 tested, 5.4% active; AID 2551; also: potency is read from the fitted curve at half-maximal effect; nearly all actives have a fitted effect of over 60% in size
Target sequence (P51450 whole entry, looked up, the tested form may be a part): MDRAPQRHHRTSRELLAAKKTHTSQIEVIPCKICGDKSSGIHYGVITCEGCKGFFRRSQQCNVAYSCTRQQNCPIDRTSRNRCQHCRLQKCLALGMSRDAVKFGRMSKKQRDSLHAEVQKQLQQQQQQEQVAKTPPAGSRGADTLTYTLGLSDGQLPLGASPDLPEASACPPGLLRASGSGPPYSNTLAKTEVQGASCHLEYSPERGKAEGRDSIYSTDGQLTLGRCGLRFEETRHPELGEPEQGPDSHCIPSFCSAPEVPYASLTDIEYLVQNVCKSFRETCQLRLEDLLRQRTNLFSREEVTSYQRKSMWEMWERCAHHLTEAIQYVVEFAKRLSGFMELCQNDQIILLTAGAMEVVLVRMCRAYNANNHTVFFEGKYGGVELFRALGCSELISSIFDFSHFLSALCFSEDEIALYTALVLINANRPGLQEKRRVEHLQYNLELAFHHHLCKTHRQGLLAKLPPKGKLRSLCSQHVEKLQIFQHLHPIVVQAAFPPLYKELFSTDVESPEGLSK
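Drosophila S2 cells stably expressing Gal4-DBD/mouse RORγ fusion under metallothionein promoter plus UAS-luciferase; compound 1 h, then 700 uM CuSO4 induction for 20 h at ambient temperature; inhibition read as reduced luminescence.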
IL-1B inflam inh – inflammasome signaling inhibition, IL-1 beta readout | 360,000 tested, 4.7% active | THP-1 LPS/ATP IL-1B secretion, AlphaLISA, 16 h; hits give low values | activity change, % at 57.5 µM; in the data active = activity change below about -50%; inconclusive = mostly about -30% to -49%
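THP-1 cells pretreated 1 hr with compounds (up to 57.5 uM final), then stimulated with LPS (250 ng/mL final) plus ATP (1.25 mM final); secreted IL-1B measured by AlphaLISA after 16 hr, decreased signal indicating inhibition.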
DT40 TDP1 CPT – DT40-hTDP1 cell growth loss with CPT; chicken DT40 Tdp1-/-;hTDP1 cells + 20 nM CPT, ATP luminescence, 48 h; Potency, µM (titrated, usually from 46.2 µM), without a hit: top-dose activity change, negative = growth inhibition, hits mostly inhibitors; 420,000 tested, 12% active; also: potency is read from the fitted curve at half-maximal effect; nearly all actives have a fitted effect of over 55% in size
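Chicken DT40 Tdp1-/- cells complemented with human TDP1, 400 cells/well, exposed to compounds plus 20 nM camptothecin for at least 48 h at 37 C; viability read as ATP content by CellTiter-Glo luminescence.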
* = called active by the depositor; ? = inconclusive; . = not tested or not shown; ! = not active in a repeat; [ ] = remark or other dose. Unless noted, calls follow the shape of the dose curve; as a rule, active = well fitted curve in the direction sought with a large enough effect; inconclusive = small, poorly fitted or top-dose-only effect, or another doubt; inactive = no such curve, though single readings can be large; an effect the other way counts as inactive or inconclusive. Unless noted, % is scaled to controls: 0 for no effect and ±100 for the full control effect.

SMILES | TDP1 cell noCPT | Gal4-VP16 FLuc | LDHA block | RORg inh | IL-1B inflam inh | DT40 TDP1 CPT
Cc1ccc(NC(=O)CN2C(=O)CN=C(c3ccccc3)c3ccccc32)cc1 | ? | . | -1 | . | . | ?
CC(=O)NCC(N)C(=O)c1ccc(Cl)c(Cl)c1 (stereo unspecified) | ? | . | 1 | . | . | ?
C=C(C=O)CC1CC(O)[C@]2(C)OC3CC4OC5C[C@]6(C)O[C@]7(C)CCC8OC9C[C@]%10(C)OC%11C(C)=CC(=O)OC%11CC%10OC9C[C@@H](C)C8OC7CC6O[C@]5(C)CC5OC5C4OC3CC2O1 (stereo partly specified) | 0.37µM* | -2% | -3 | -27% | -104* | 0.41µM*
O=C(Cn1c(=O)nc(-c2ccccc2)c2cc(Cl)ccc21)NCc1ccccc1 | 16µM* | . | -6 | . | . | 7.3µM*
O=C(C1CCN(c2nc3ccc(Br)cc3s2)CC1)N1CCC2(CC1)OCCO2 | 12µM* | 9% | -3 | 41% | -29 | 12µM*
CCOC(=O)C1C(=O)NC2(C)CC1c1cc(OC)ccc1O2 (stereo unspecified) | -11% | 12% | -1 | 17%[10 µM] | -2 | -5%
C=C(CO)CC1CC(O)[C@]2(C)OC3CC4OC5C[C@]6(C)O[C@]7(C)CCC8OC9C[C@]%10(C)OC%11C(C)=CC(=O)OC%11CC%10OC9C[C@@H](C)C8OC7CC6O[C@]5(C)C/C=C\C4OC3CC2O1 (stereo partly specified) | 16µM* | -5% | -2 | -16% | -26 | 23µM*
COC(=O)C1=C(c2cccc(OCc3ccccc3)c2)C[C@@H]2CC[C@H]1N2C(=O)NCc1ccc(C(C)(C)C)cc1 | 21µM* | . | -3 | . | -16 | ?
CN1CCCC2(CCN(C(=O)c3csnn3)CC2)C1 | -3% | -1% | . | -4% | . | 11%
Cc1c(C(=O)N2CCC3(CC2)OCCO3)oc2ccc(S(=O)(=O)N3CCOCC3)cc12 | -2% | -5%[0.365 µM] | -8 | 38% | 0 | -24%
CNC(C)Cc1ccc2c(c1)OCO2 (stereo unspecified) | -14%[92.5 µM] | . | . | . | . | -26%[92.5 µM]
C=CC[C@H](CC(=O)N(CCO)Cc1ccccc1)C(=O)NC[C@H](OC(=O)[C@@H](CC=C)CC(=O)OC(C)(C)C)c1ccccc1 | 23µM* | . | 10 | . | -71* | 21µM*
Cc1ccc(-n2nc3c(=O)n(CC(=O)NCC(C)c4ccccc4)nc(C)c3c2C)cc1 (stereo unspecified) | ? | . | -4 | . | . | 21µM*
C/C(O)=C1\C(=O)[C@@H]2[C@H]3c4c[nH]c5cccc(c45)C[C@H]3C(C)(C)N2C1=O | 8.3µM* | . | . | . | . | 10µM*
C=C1C/C(=C/C)C(=O)O[C@@H]2CCN3CC=C(COC(=O)[C@]1(C)O)[C@@H]23 | -18% | -7% | . | -36% | . | -26%
O=c1[nH]c2sccc2c2ccccc12 | . | -2% | . | 3% | . | .
C=Cn1ccnc1P(=S)(c1ccc(N(C)C)cc1)c1nccn1C=C | -15% | ? | 4 | 10µM* | -12 | -1%
C=Cn1ccnc1P(=S)(c1c(C)nn(-c2ccccc2)c1C)c1nccn1C=C | ? | -9% | -2 | 2% | -3 | -13%
COc1ccccc1OCCCn1cc(C(C)=O)c2ccccc21 | 18µM* | ? | -11 | -1% | 21 | ?
C[C@H]1CN([C@@H](C)CO)C(=O)c2cc(NC(=O)C3CCCCC3)ccc2O[C@H]1CN(C)Cc1ccc(-c2ccccc2)cc1 | ? | . | 1 | . | -6 | ?
COc1ccc(C2=NCC(=S)Nc3ccc(Cl)cc32)cc1Cl | 21µM* | 8.9µM* | -1 | 2.8µM* | 22 | ?
COC(=O)C1=C(c2ccc(OCc3ccccc3)c(F)c2)C[C@@H]2CC[C@H]1N2C | 23µM* | . | -3 | . | -25 | ?
COc1cccc(CNC(=O)c2cc3c(-c4ccccc4F)nn(C)c3s2)c1 | 16µM* | . | -5 | . | . | ?
ClC(Cl)=C(Cl)Cl | . | 1% | . | -36% | . | .
N#Cc1ccc(NC(=O)Cn2nc(C(=O)O)c3ccccc3c2=O)cc1Cl | . | . | 9 | . | . | .
SMILES | TDP1 cell noCPT | Gal4-VP16 FLuc | LDHA block | RORg inh | IL-1B inflam inh | DT40 TDP1 CPT
COc1ccc(S(=O)(=O)N(C)C[C@H]2OCCCC[C@@H](C)Oc3ccc(N(C)C)cc3C(=O)N([C@H](C)CO)C[C@@H]2C)cc1 | 23µM* | . | 3 | . | -24 | ?
N#Cc1c(-c2ccc([N+](=O)[O-])o2)no[n+]1[O-] | . | . | 20 | . | . | .
Cc1cc(-n2c(/C=C/c3cccs3)nc3ccccc3c2=O)ccc1Br | 23µM* | . | 0 | . | . | 15µM*
C=C(C)C#N | . | 5% | . | 12% | . | .
CCCCC[C@@H]1CCCCC[C@H](O)C[C@@H](O)[C@@H](O)/C=C/C(=O)O1 | ? | . | -6 | . | ? | ?
CC1=NCCc2c1[nH]c1cc(O)ccc21 | 27µM*! | -4% | -2 | -24% | 6 | ?
O=c1[nH]c(=O)n(Cl)c(=O)n1Cl | 8% | 0% | . | -13%[10 µM] | . | 15%
CCC(C)NC(=O)CCC(=O)OC1O[C@H]2OC3(C)CC[C@H]4[C@H](C)CCC(C1C)C24OO3 (stereo partly specified) | 0.18µM* | 3% | 0 | 0% | ? | 0.21µM*
CCCCCCCCCCCCCCCCOC[C@@H](COP(=O)([O-])OCC[N+](C)(C)C)OC(C)=O | ? | -5% | . | 17% | . | ?
C=CCN1C(=O)/C(=C/c2cccs2)C(=O)NC1=S | 15µM* | ? | ? | -80% | -104* | 16µM*
CC1=CC2OC3CC4OC(=O)C=CC=CC(C(C)O)OCC(O)C(C)CC(=O)OCC2(CC1O)C4(C)C31CO1 (stereo unspecified) | 0.021µM* | . | 2 | . | -116* | 0.013µM*
O=C(COC(=O)C(O)(c1ccccc1)c1ccccc1)c1c[nH]c2ccccc12 | . | . | 5 | . | . | .
CC[C@H](C)[C@H](NC(=O)[C@@H]1CCCN1C(=O)[C@H](CCC(=O)O)NC(=O)[C@@H](NC(=O)[C@H](Cc1ccccc1)NC(=O)[C@@H]1CCCN1C(=O)[C@@H](N)Cc1ccc(O)cc1)C(C)C)C(=O)O | 5%[4.12 µM] | . | . | . | . | -1%[4.12 µM]
Cc1ccc(NC(=O)CN2CCN(C(=O)Cc3c[nH]c4ccccc34)CC2)cc1 | . | . | 8 | . | . | .
CC12CC(=O)C3C(CCC4CC(=O)C=CC43C)C1CCC2=O (stereo unspecified) | ? | . | -1 | . | -93* | -21%
CCN1C[C@]2(C)CC[C@H](OC)[C@]34C5C[C@@H]6CC[C@@](O)(C5C(=O)O6)C(C13)[C@@H](OC(=O)c1ccccc1)C24 | -14%[9.04 µM] | -4% | . | 26% | . | 3%[9.04 µM]
COc1ccc(CNC(=O)C2CCN(C(=O)c3cnn(-c4ccccc4)c3-n3cccc3)CC2)cc1 | 6.5µM* | . | 1 | . | . | 16µM*
CC(C)(C)NC[C@H](O)c1cc(Cl)c(N)c(Cl)c1 | . | 9%[17 µM] | . | -12%[16.9 µM] | . | .
Cc1cc(C)n(-c2ccc(NN=C(C#N)C#N)cc2)n1 | 7.3µM* | 10µM* | -17 | ? | -13 | 10µM*
CC(C)c1cccc(O)c(=O)c1 | 22µM* | 2.8µM*! | 9 | 2µM* | 0 | 6.5µM*!
